An excerpt weighted towards active compounds, which were near 7.9% of everything screened.
FMDV antiviral = High Throughput Screening for Foot and Mouth Disease Virus Antivirals; Potency, µM (series often up to 57.9 µM), inactives show at the top dose activity change, negative = inhibition, hits mostly inhibitors; FMDV antiviral cell-based qHTS; 1.2% of 410,000 active; calls by dose curve; tested in HEK293T cells; further: read-out not given here; potency means the concentration at half of the fitted maximal effect; nearly all actives have a fitted effect of over 45% in size
HCV inh = qHTS Assay for Inhibitors of Hepatitis C Virus (HCV); Huh7.5.1 HCVcc-Cre infection, luciferase reporter, 44 h; Potency, µM (top dose mostly 41.8 µM), for inactives: at the highest dose activity change, negative = inhibition, actives largely listed as inhibitors; 3.4% of 340,000 active; active means well fitted inhibition curve with a large enough effect; inconclusive means small, poorly fitted or top-dose-only effect, or another doubt; inactive means no such curve, though single readings can be large or run the other way; further: potency means the concentration at half of the fitted maximal effect
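Whole-lifecycle infectious HCVcc-Cre system; cells 1,000/well, compound then virus (~0.5 moi) added 4 h after plating, 44 h culture. Luciferase read 15 sec following 15 min substrate incubation, room temp.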
HCMV antiviral = qHTS Assay for inhibitors of the human cytomegalovirus (HCMV). HFF cells, HCMV-luciferase reporter, 72 h; active compounds read low. activity change, negative = inhibition, % at 57.5 µM. 4.5% of 410,000 active; in the data active means activity change below about -60%; inconclusive means no clear call, values can overlap the other calls; inactive means above about -39%
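Two-dose cell screen: HFF monolayers treated with compounds and infected with luciferase-expressing HCMV at 1 PFU/cell, 72 h at 37C, then lysed for luciferase measurement.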
MARV entry inh = qHTS for inhibitors of binding or entry into cells for Marburg Virus. 1.8% of 300,000 active. Potency, µM (doses to about 37.8 µM), for the others: top-dose activity change, negative = inhibition, most hits filed as inhibitors. Marburg virus pseudotyped entry inhibition, cell reporter. AID 540276, 2011; calls by dose curve; tested in HEK293 cells; further: potency means the concentration at half of the fitted maximal effect
Lassa entry inh = qHTS for Inhibitors of binding or entry into cells for Lassa Virus | Lassa virus pseudotype entry inhibition, cell reporter | Potency, µM (doses to about 37.9 µM), without a hit: at the highest dose activity change, negative = inhibition, hits mostly inhibitors | 1.2% of 300,000 active | AID 540256, 2011; calls by dose curve; tested in HEK293 cells; further: potency means the concentration at half of the fitted maximal effect; nearly all actives have a fitted effect of over 50% in size
The depositor's hits bear a star; ? = inconclusive; . = no result given; [ ] = remark or other dose. On the % scale 0 is the no-effect control and ±100 the full control effect.

SMILES	FMDV antiviral	HCV inh	HCMV antiviral	MARV entry inh	Lassa entry inh
O=C(C1CCN(S(=O)(=O)c2cccc3nsnc23)CC1)N1CCc2ccccc21	-27.5%	?	-12.9	-5.5%	15.4%
CC(/C=N/NC(=O)c1cc(-c2ccc(C)s2)[nH]n1)=C\c1ccccc1	-0.5%	5.62µM*	5.0	?	?
O=C(Nc1ccc(Cl)c(C(F)(F)F)c1)C(Cc1ccccc1)NS(=O)(=O)c1ccc(Br)s1 (stereo not given)	-12.1%	.	-9.1	-2.8%[46.1 µM]	5.8%[46.1 µM]
Oc1ccc(/C=N/Nc2nc(N3CCCCCC3)nc(N3CCCCCC3)n2)c(O)c1	?	?	-89.3*	?	?
O=c1ccc(S(=O)(=O)N2CCCC2)cn1Cc1ccc(Cl)cc1Cl	?	6.31µM*	-34.4	.	.
O=C(Nc1ccncc1)c1cncc(Br)c1	1.5%	16.6%	-32.5	1.9%	-8.4%
Cc1ccc(S(=O)(=O)n2ccc3c(OCCOCCNCc4ccc(F)cc4)cccc32)cc1	?	?	-101.3*	?	?
C=CCOc1ccc(/C=C2\SC(=Nc3cccnc3)NC2=O)cc1	22.1%	-3.1%	19.9	?	3.55µM*
S=C(NCc1ccccn1)NN=Cc1ccccn1	7.9%	?	-98.7*	?	12.6µM*
COc1cc(/C=C/c2nc(-c3ccccc3O)n[nH]2)cc(OC)c1OC	?	11.2µM*	0.9	?	?
CC(NC(=O)c1c(O)nc2ccccn2c1=O)c1ccccc1 (stereo not given)	-5.4%	.	-20.8	9.2%[46.1 µM]	.
CC(=O)[C@H]1CC[C@H]2[C@@H]3CC=C4C[C@@H](O)CC[C@]4(C)[C@H]3CC[C@]12C	?	8.9%	0.0	.	.
CNC(=O)c1cccc(NC(=O)c2cc(-c3ccccc3)nc3c2cnn3C(C)C)c1	?	3.16µM*	-7.8	.	.
Cc1nc2c(-c3ccccc3)c(C)nn2c(C)c1CCC(=O)NCc1ccccc1	-10.3%	.	4.8	3.5%[46.1 µM]	11.2%[46.1 µM]
COc1cc(CN2CCc3nnc(C(NS(C)(=O)=O)C(C)C)n3CC2)ccc1F (stereo not given)	-8.1%	.	.	.	.
Cc1cccc(C)c1-n1ncc(C(=O)Nc2ccc3c(c2)OCCO3)c1C1CCN(C(=O)OC(C)(C)C)CC1	-17.6%	.	-29.8	.	?
COCCn1c(C)cc(O)c(C(c2ccccc2)N2CCN(c3ccccc3F)CC2)c1=O (stereo not given)	-18.5%	.	9.1	.	?
C=CCn1cccc(C(=O)Nc2ccc(OCC)cc2)c1=O	0.4%	11.2µM*	-62.7*	-47.6%[46.1 µM]	?
CN(C)c1ccc(NC(=O)Nc2ccc3c(c2)c(=O)n(C)n3Cc2ccc(Cl)cc2)cc1	-22.6%	.	-88.1*	.	.
COc1cccc2sc(N3CCN(C(=O)c4ccc([N+](=O)[O-])o4)CC3)nc12	?	7.94µM*	.	-29.4%	?
COCCc1ncc(CN2CCC(C(=O)Nc3cccc(-c4cscn4)c3)CC2)cn1	?	?	-15.3	.	.
CCC(=O)N1c2ccccc2CC1C(=O)NCCc1cc(OC)c(OC)c(OC)c1 (stereo not given)	0.0%	.	39.9	.	-0.7%[46.1 µM]
Cc1ccc(C(=O)NC(C#N)=C(Cl)Cl)cc1	?	6.31µM*	-98.6*	?	?
Cc1cccc2c1N[C@H](C)C[C@@H]2C	.	.	.	6.9%	.
Cc1ccc2[nH]c(CSc3nnc(NC(=O)COc4ccccc4Cl)s3)cc(=O)c2c1	-6.8%	.	-23.5	.	8.3%[46.1 µM]
SMILES	FMDV antiviral	HCV inh	HCMV antiviral	MARV entry inh	Lassa entry inh
Cc1cc(N2CCCC2=O)ccc1S(=O)(=O)NCCOc1ccccc1	-1.1%	?	-68.0*	?	?
CC(C)=CCC/C(C)=C/CO/N=C1\C[C@@H](O)[C@@H](O)[C@@H]2[C@@H]3C(=O)N(Cc4ccccc4)C(=O)[C@@H]3CC[C@H]12	.	.	.	3.0%[14.2 µM]	.
CCOc1ccccc1NC(=O)CSC1=NN2CCCC(=O)N=C2S1	-12.6%	-25.1%	-80.5*	?	-42.1%[46.1 µM]
Cc1ccc(NC(=O)Cn2cc(S(=O)(=O)Cc3ccc(F)cc3)c3ccccc32)cc1Cl	-15.2%	.	?	.	-29.1%[46.1 µM]
Cc1[nH]c2ccccc2c1Cc1n[nH]c(=S)n1C	-8.0%	20.7%	-14.0	7.4%	14.5%
NC(=O)C1CCN(CCC(=O)Nc2ccc3c(c2)CCC3)CC1	4.3%	-1.0%	-4.1	-4.0%	-4.6%
CCC(=O)c1ccc(OCC(=O)Nc2cccc(S(=O)(=O)N3CCCCCC3)c2)cc1	?	?	-26.1	?	-11.3%
Cn1cnnc1Sc1ccc(CN2CCOc3ccc(C4=CCCCC4)cc3C2)o1	-14.0%	.	.	.	.
CCC1(C2CCN(C(=O)c3ccccc3C)CC2)NC(=O)N(CCc2scnc2C)C1=O (stereo not given)	13.1%	.	.	.	.
Cc1cccc(C2c3[nH]c4ccccc4c3CCN2C(=O)c2nn(C)c(=O)c3ccccc23)n1 (stereo not given)	?	?	85.0	?	11.2µM*
CCOC(=O)c1ccc(NC(=O)c2ccccc2[N+](=O)[O-])cc1	10.4%	?	22.0	15.4%	?
CS(=O)(=O)c1ccc(C(=O)Nc2cccc(-c3nc4ccccc4[nH]3)c2)cc1	?	?	27.5	.	.
CC1CCN(CCC(=O)Nc2ccc3c(c2)CCC3)CC1	.	?	-80.4*	-26.2%	2.8%
CCN1C(=O)c2ccccc2S(=O)c2ccc(C(=O)NCc3ccc(C(F)(F)F)cc3)cc21 (stereo not given)	.	.	5.3	.	.
COc1cc(CNc2ccc3[nH]c(=O)[nH]c3c2)cc(Br)c1OCC(=O)NC(C)(C)C	?	?	-70.7*	-24.2%	-0.6%
CN(/N=C/c1cc(Br)cc(Br)c1O)c1cccc(C(F)(F)F)n1	?	-14.8%	-65.2*	-18.4%	?
Cc1cccc(-n2c(C)cc(/C=N/NC(=O)c3ccc(CN4CCOCC4)cc3)c2C)c1	?	10µM*	8.2	-3.7%	-39.3%[14.3 µM]
O=[N+]([O-])c1cc(Cl)cc(/C=N\Nc2ccccn2)c1O	-29.3%	?	-102.7*	?	?
COC(=O)c1cc2oc(C)cc2n1Cc1ccc(C)cc1	8.6%	.	-5.3	.	-23.9%[46.1 µM]
CCOc1ccc(NC(=O)c2cc(C3CC3)nc3c2cnn3C(C)C)cc1OC	-13.3%	10µM*	-16.4	.	.
CCCC(=O)NCCc1cc2c(C)ccc(C)c2[nH]c1=O	-13.1%	-0.5%	?	-19.1%	11.8%
CCN(CC)c1ccc(-c2nnc(SCC(=O)Nc3ccccc3C#N)n2-c2ccccc2)cc1	?	?	-18.5	?	11.2µM*
COc1cc(OC)c2cc(C(=O)N/N=C/c3ccccc3O)[nH]c2c1	-15.8%	8.91µM*	-95.9*	.	.
CCN(CC)S(=O)(=O)c1cccc(NC(=O)CNc2cccc(S(=O)(=O)N3CCCC3)c2)c1	-5.5%	2.51µM*	-88.3*	?	?
